From PubChem BioAssay
Values joined by “and” are separate entries in the source; they are usually repeats but may differ in a detail not shown here. Identical values can stand only once. For some of these results: Potency and affinity values are given separately. Active and inactive are the calls of the source.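 How the source made its calls, unless noted: active means compounds whose cell count with miR-34 switched on is under 0.7 times the count with it off; inactive means the rest.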

How the values were obtained:
[1] = P. berghei load reduction in hepatocytes – cell-based, HepG2, luciferase luminescence, HepG2 viability, primary screen (AID 624349; in the data active means parasite load remaining mostly below about 12%, no sharp cut-off; inactive means mostly above about 10%;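 further: 100% = mean of DMSO negative control wells on the same plate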); conditions: P. berghei liver stage in HepG2, luciferase luminescence, concentration not given here; parasite load remaining: stronger effect = lower value; viability: measured here: HepG2 viability without parasites
[2] = viability loss with induced miR-34 in A549 – imaging, A549 dox-inducible miR-34, nuclei and caspase counts, primary screen (AID 1347080); conditions: A549 miR-34 inducible, Hoechst nuclei count, 48 h
[3] = MELAS cybrid and Rieske KO viability enhancers – cell-based, MELAS cybrids, Rieske KO mouse fibroblasts, CellTiter-Glo, primary screen (AID 1508586;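 active means mean z-score across replicates of 1.96 or higher in either the MELAS or the Rieske mutant cell line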;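 further: z relative to plate mean and SD of compound and empty wells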); conditions: low glucose
[4] = compounds altering viability of human ES cells (AID 493140; call rule not given here;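 further: cells exposed to compounds for four days before counting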); conditions: human embryonic stem cell survival screen; stronger effect = higher value
[5] = biological target: NAD(+) hydrolase SARM1 (Homo sapiens) (UniProt Q6SZW1); assay: blocking NAD cleavage by SARM1 SAM-TIR – cell lysate, NAD-Glo luminescence (AID 1508614;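 active means compound whose remaining NAD level is above about 45 nM, limit read from the data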); conditions: SAM-TIR HEK293T lysate NADase, at 1 µM, stronger effect = higher value
[6] = galactose survival enhancers in mitochondrial complex I cybrids – cell-based, galactose medium, ATP luminescence, primary screen (AID 1645843;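 active means z-score of at least 1.8 in each of two replicates, scored against plate mean and spread of sample wells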;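 further: positive z means more ATP and so rescue of galactose-driven cybrid death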); conditions: complex I mutant cybrid cells, 72 h, stronger effect = higher value
[7] = yeast 75Q aggregation reduction – 75Q-TubU reporter (AID 1593); conditions: Yeast 75Q polyglutamine aggregation reporter
[8] = restoration of touch response, mutant HTT neurons – whole organism, C. elegans mechanosensory neurons, N-terminal huntingtin (AID 1599); conditions: C. elegans polyQ-huntingtin mechanosensory neurons, stronger effect = higher value
[9] = glutamate transport activators, MN-1 cells, MN-1 cell line (AID 1612); conditions: MN-1 motor neuron cells, stronger effect = higher value;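 further: tested at 1 µM final; 0% = mean of DMSO vehicle wells on each plate; positive means more glutamate uptake than control and negative means less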
[10] = GFP-Q80 aggregate reduction, neuronal-like cells, cell-based, NGF-treated PC12, GFPQ80 (AID 1614); conditions: PC12 NGF-treated GFP-polyQ80 inclusion reduction;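 further: lower means fewer inclusions and 0 means no inclusions at all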
[11] = 75Q-TubH aggregate inhibition, S. cerevisiae, yeast (AID 1616); conditions: S. cerevisiae 75Q-TubH polyglutamine aggregation suppression; stronger effect = higher value
[12] = stronger effect = lower value, cell number ratio, induced over uninduced
[13] = measured here: relative caspase fold change +Dox/-Dox
[14] = measured here: total cells with miR-34 induction, stronger effect = lower value
[15] = measured here: total cells without miR-34 induction
[16] = MELAS cybrid survival, CellTiter-Glo 48 h, stronger effect = higher value
[17] = Rieske KO mouse fibroblast survival, CellTiter-Glo 72 h

NAD(+) hydrolase SARM1 (Homo sapiens), sequence (Q6SZW1 whole entry, looked up): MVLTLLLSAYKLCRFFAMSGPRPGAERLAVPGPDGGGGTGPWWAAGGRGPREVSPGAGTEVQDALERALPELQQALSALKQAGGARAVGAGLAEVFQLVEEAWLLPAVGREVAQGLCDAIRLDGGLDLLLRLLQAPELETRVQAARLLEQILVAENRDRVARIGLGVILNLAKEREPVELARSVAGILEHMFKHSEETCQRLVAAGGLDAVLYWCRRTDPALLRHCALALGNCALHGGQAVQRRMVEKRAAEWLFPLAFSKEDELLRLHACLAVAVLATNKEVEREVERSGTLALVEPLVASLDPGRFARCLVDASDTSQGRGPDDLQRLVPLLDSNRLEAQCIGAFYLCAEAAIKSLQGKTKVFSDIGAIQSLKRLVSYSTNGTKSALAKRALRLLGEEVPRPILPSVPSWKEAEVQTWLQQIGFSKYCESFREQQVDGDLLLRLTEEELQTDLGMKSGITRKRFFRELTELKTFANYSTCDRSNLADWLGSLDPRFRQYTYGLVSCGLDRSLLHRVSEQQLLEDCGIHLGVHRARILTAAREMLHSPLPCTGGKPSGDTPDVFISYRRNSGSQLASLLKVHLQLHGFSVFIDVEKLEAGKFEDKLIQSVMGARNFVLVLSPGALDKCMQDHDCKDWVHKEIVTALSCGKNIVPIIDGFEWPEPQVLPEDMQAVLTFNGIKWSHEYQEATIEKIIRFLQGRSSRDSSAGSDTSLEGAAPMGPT

Q: For `C=CCN1CCCC1CNC(=O)c1cc2[nH]nnc2cc1OC` (centres undefined), which parasite load remaining [1] is on record?
A: 92.8% (inactive)

Q: And the viability [1]?
A: 100%

Q: What about the fold change [2, 12] of the same molecule?
A: 0.836 (inactive) and 0.882 (inactive)

Q: And the fold change [2, 13]?
A: 1.28 and 0.705

Q: What about the cell count [2, 14] of the same molecule?
A: 8730 and 8290

Q: What about the cell count [2, 15] of the same molecule?
A: 10400 and 9410

Q: What about the z-score [3, 16] of the same molecule?
A: -0.272 (inactive) and -0.0484 (inactive)

Q: And the z-score [3, 17]?
A: -0.199 and -0.148

Q: Which results are given for `CN[C@@H]1C(O[C@H]2O[C@H](CO)[C@@H](N)[C@H](O)[C@H]2O)O[C@H]2C[C@@H](N)[C@@H](O[C@H]3[C@H](O)[C@@H](O)[C@H](N)C[C@@H]3N)OC2[C@@H]1O` (some centres undefined)?
A: parasite load remaining [1]: 95.7% (inactive); viability [1]: 72.5%; fold change [2, 12]: 1.02 (inactive); fold change [2, 13]: 0.823; cell count [2, 14]: 9080; cell count [2, 15]: 8920; z-score [3, 16]: 0.718 (inactive); z-score [3, 17]: -0.268

Q: For `CCC(=O)[C@@]1(C)[C@H](C)C[C@H]2[C@@H]3CCC4=CC(=O)C=C[C@]4(C)[C@H]3[C@@H](O)C[C@@]21C`, which survival [4] is on record?
A: 5.08 (inactive)

Q: And the parasite load remaining [1]?
A: 104% (inactive)

Q: What about the viability [1] of the same molecule?
A: 73.1%

Q: And the fold change [2, 12]?
A: 0.901 (inactive)

Q: And the fold change [2, 13]?
A: 0.845

Q: What about the cell count [2, 14] of the same molecule?
A: 7190

Q: What about the cell count [2, 15] of the same molecule?
A: 7980

Q: And the z-score [3, 16]?
A: -0.53 (inactive)

Q: What about the z-score [3, 17] of the same molecule?
A: 0.51

Q: Which survival [4] does the source give for `CNC(=O)c1c(I)c(C(=O)NCC(=O)Nc2c(I)c(C(=O)O)c(I)c(C(=O)NCCO)c2I)c(I)c(N(C)C(C)=O)c1I` here?
A: 10.4 (inactive)

Q: And the parasite load remaining [1]?
A: 91.6% (inactive)

Q: What about the viability [1] of the same molecule?
A: 71.7%

Q: And the fold change [2, 12]?
A: 0.94 (inactive)

Q: And the fold change [2, 13]?
A: 0.7

Q: What about the cell count [2, 14] of the same molecule?
A: 9020

Q: And the cell count [2, 15]?
A: 9600

Q: And the z-score [3, 16]?
A: -0.247 (inactive)

Q: And the z-score [3, 17]?
A: 0.501

Q: Which results are given for `NC[C@H]1O[C@H](OC2[C@@H](N)C[C@@H](N)[C@H](O)[C@H]2O[C@@H]2O[C@H](CO)[C@@H](O)[C@H]2O)[C@H](N)[C@@H](O)[C@@H]1O` (some centres undefined)?
A: parasite load remaining [1]: 77.5% (inactive); viability [1]: 92.8%; fold change [2, 12]: 1.02 (inactive); fold change [2, 13]: 0.629; cell count [2, 14]: 9070; cell count [2, 15]: 8900; z-score [3, 16]: -0.509 (inactive); z-score [3, 17]: 0.171

Q: What does the source list for `CC1(C)S[C@@H]2[C@H](NC(=O)COc3ccccc3)C(=O)N2C1C(=O)O` (some centres undefined) (tested in a mixture with another compound)?
A: survival [4]: 4 (inactive); parasite load remaining [1]: 98.8% (inactive); viability [1]: 75.5%; fold change [2, 12]: 0.957 (inactive); fold change [2, 13]: 0.818; cell count [2, 14]: 9020; cell count [2, 15]: 9430; z-score [3, 16]: -0.168 (inactive); z-score [3, 17]: -0.00269

Q: For `Cc1onc(-c2c(F)cccc2Cl)c1C(=O)N[C@@H]1C(=O)N2C(C(=O)O)C(C)(C)S[C@H]12` (some centres undefined), which survival [4] is on record?
A: 15.2 (inactive)

Q: And the parasite load remaining [1]?
A: 131% (inactive)

Q: What about the viability [1] of the same molecule?
A: 74.7%

Q: What about the fold change [2, 12] of the same molecule?
A: 0.98 (inactive)

Q: What about the fold change [2, 13] of the same molecule?
A: 0.516

Q: What about the cell count [2, 14] of the same molecule?
A: 9050

Q: What about the cell count [2, 15] of the same molecule?
A: 9240

Q: What about the z-score [3, 16] of the same molecule?
A: 0.325 (inactive)

Q: What about the z-score [3, 17] of the same molecule?
A: 0.193

Q: With `C=C(NC(=O)C(=C)NC(=O)c1csc(C2=N[C@H]3c4csc(n4)[C@H]4NC(=O)c5csc(n5)[C@H]([C@@](C)(O)[C@@H](C)O)NC(=O)[C@H]5CSC(=N5)/C(=C\C)NC(=O)[C@H]([C@@H](C)O)NC(=O)c5csc(n5)[C@]3(CC2)NC(=O)[C@H](C)NC(=O)C(=C)NC(=O)[C@H](C)NC(=O)[C@H](C(C)CC)N[C@@H]2C=Cc3c([C@H](C)O)cc(nc3[C@H]2O)C(=O)O[C@@H]4C)n1)C(N)=O` (some centres undefined) as the molecule, how does the parasite load remaining [1] read?
A: 8.38% (inactive)

Q: And the viability [1]?
A: 102%

Q: What about the fold change [2, 12] of the same molecule?
A: 0.85 (inactive)

Q: What about the fold change [2, 13] of the same molecule?
A: 1.56

Q: What about the cell count [2, 14] of the same molecule?
A: 7430

Q: What about the cell count [2, 15] of the same molecule?
A: 8740

Q: And the z-score [3, 16]?
A: 5.43 (active)

Q: And the z-score [3, 17]?
A: 3.6

Q: Which survival [4] does the source give for `CC(C)(C)NC[C@@H](O)COc1cccc2c1CCCC2=O` here?
A: 6.25 (inactive)

Q: What about the parasite load remaining [1] of the same molecule?
A: 94.5% (inactive)

Q: What about the viability [1] of the same molecule?
A: 97%

Q: What about the fold change [2, 12] of the same molecule?
A: 0.911 (inactive)

Q: What about the fold change [2, 13] of the same molecule?
A: 1.14

Q: And the cell count [2, 14]?
A: 9750

Q: What about the cell count [2, 15] of the same molecule?
A: 10700

Q: What about the z-score [3, 16] of the same molecule?
A: 0.547 (inactive)

Q: And the z-score [3, 17]?
A: 0.0254

Q: For `COC(=O)Nc1nc2ccc(SC(C)C)cc2[nH]1`, which survival [4] is on record?
A: 0.5 (inactive)

Q: What about the parasite load remaining [1] of the same molecule?
A: 92.8% (inactive)

Q: What about the viability [1] of the same molecule?
A: 74.8%

Q: And the fold change [2, 12]?
A: 0.996 (inactive)

Q: What about the fold change [2, 13] of the same molecule?
A: 0.586

Q: What about the cell count [2, 14] of the same molecule?
A: 1650

Q: What about the cell count [2, 15] of the same molecule?
A: 1660

Q: What about the z-score [3, 16] of the same molecule?
A: -2.13 (inactive)

Q: What about the z-score [3, 17] of the same molecule?
A: 1.04

Q: For `CCC(=O)OCC(=O)C1(OC(=O)CC)[C@H](C)C[C@H]2[C@H]3[C@H]([C@@H](O)C[C@@]21C)[C@@]1(C)C=CC(=O)C=C1C[C@H]3Cl` (some centres undefined), which survival [4] is on record?
A: 4.33 (inactive)

Q: And the parasite load remaining [1]?
A: 104% (inactive)

Q: And the viability [1]?
A: 97.3%

Q: What about the fold change [2, 12] of the same molecule?
A: 0.785 (inactive)

Q: What about the fold change [2, 13] of the same molecule?
A: 1.32

Q: And the cell count [2, 14]?
A: 6260

Q: And the cell count [2, 15]?
A: 7980

Q: And the z-score [3, 16]?
A: 0.535 (inactive)

Q: And the z-score [3, 17]?
A: 0.903

Q: For `CCSc1ccc2c(c1)N(CCCN1CCN(C)CC1)c1ccccc1S2`, which survival [4] is on record?
A: 1.5 (inactive)

Q: What about the parasite load remaining [1] of the same molecule?
A: 77.3% (inactive)

Q: What about the viability [1] of the same molecule?
A: 70.9%

Q: What about the fold change [2, 12] of the same molecule?
A: 0.933 (inactive)

Q: And the fold change [2, 13]?
A: 0.655

Q: What about the cell count [2, 14] of the same molecule?
A: 7330

Q: What about the cell count [2, 15] of the same molecule?
A: 7860

Q: What about the z-score [3, 16] of the same molecule?
A: -1.53 (inactive)

Q: And the z-score [3, 17]?
A: 0.455

Q: What does the source list for `CN[C@H]1[C@@H](O)[C@H](O[C@H]2[C@@H](O)[C@@H](OC3OC(CN)=CCC3N)[C@H](N)C[C@@H]2N)OC[C@@]1(C)O` (some centres undefined)?
A: parasite load remaining [1]: 95.5% (inactive); viability [1]: 113%; fold change [2, 12]: 0.885 (inactive); fold change [2, 13]: 1.15; cell count [2, 14]: 9450; cell count [2, 15]: 10700; z-score [3, 16]: 0.354 (inactive); z-score [3, 17]: 0.0602

Q: With `CN(C)C/C=C(\c1ccc(Br)cc1)c1cccnc1` as the molecule, how does the parasite load remaining [1] read?
A: 45.2% (inactive)

Q: And the viability [1]?
A: 47.6%

Q: And the fold change [2, 12]?
A: 0.924 (inactive)

Q: And the fold change [2, 13]?
A: 0.86

Q: And the cell count [2, 14]?
A: 8480

Q: What about the cell count [2, 15] of the same molecule?
A: 9180

Q: And the z-score [3, 16]?
A: 0.27 (inactive)

Q: What about the z-score [3, 17] of the same molecule?
A: 0.193

Q: Which results are given for `CON=C1C[C@]2(C[C@@H]3C[C@@H](C/C=C(\C)C[C@@H](C)/C=C/C=C4\CO[C@@H]5[C@H](O)C(C)=C[C@@H](C(=O)O3)[C@]45O)O2)O[C@H](/C(C)=C/C(C)C)[C@H]1C`?
A: fold change [2, 12]: 1 (inactive); fold change [2, 13]: 0.955; cell count [2, 14]: 3250; cell count [2, 15]: 3250; remaining NAD [5]: 10 nM (inactive)

Q: Which results are given for `C=CC1=C(C(=O)O)N2C(=O)C(NC(=O)C(=NOCC(=O)O)c3csc(N)n3)C2SC1` (centres undefined)?
A: fold change [2, 12]: 0.923 (inactive); fold change [2, 13]: 0.894; cell count [2, 14]: 8710; cell count [2, 15]: 9440; z-score [6]: 0.065 (inactive)

Q: Which results are given for `CN1C2CC[C@H]1CC(OC(=O)C(O)c1ccccc1)C2` (some centres undefined)?
A: score [7]: 1.13; rescue above control [8]: -4.02; glutamate uptake change [9]: -10.2%; inclusion score [10]: 2; aggregation suppression score [11]: 1.37; fold change [2, 12]: 0.844 (inactive); fold change [2, 13]: 1.44; cell count [2, 14]: 10300; cell count [2, 15]: 12200
